# BLM helicase inh: Bloom syndrome helicase (human) inhibition. P54132. recombinant BLM DNA unwinding, fluorescence dequenching. Potency, µM (doses to about 56.1 µM), actives largely listed as inhibitors. 0.2% of 350,000 active; further: nearly all actives have a fitted effect of over 35% in size
# APE1 inh: inhibitors of human APE1 endonuclease | Potency, µM (highest dose often 65.8 µM), actives largely listed as inhibitors | AID 2517 | P27695 | 0.35% of 350,000 active | recombinant APE1, TAMRA/BHQ-2 abasic DNA cleavage fluorescence; further: nearly all actives have a fitted effect of over 55% in size
#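 Measures dequenching upon AP-site incision of a 5'-TAMRA/3'-BHQ-2 THF-containing duplex, 50 nM; human APE1 0.75 nM after 15 min room-temperature exposure to compound; kinetic three-point read at one-minute spacing.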
# RECQ1 inh: blocks DNA unwinding by human RECQ1. Potency, µM (highest dose often 57.3 µM), usual class: inhibitors. 0.54% of 240,000 active. AID 2549. RECQ1 DNA unwinding, red fluorescence kinetic read; further: nearly all actives have a fitted effect of over 30% in size
#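 RECQ1T1 50 nM; forked duplex (20 bp + 30-nt ss tails) 200 nM, ATP 2 mM final; pH 8.0, 2 mM MgCl2, 2.5 ug/ml poly(dI-dC); 15 min compound preincubation; discontinuous kinetic read over 2 h at RT.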
# WRN helicase inh: blocks human WRN helicase | Q14191 | WRN helicase unwinding, fluorescent forked duplex, kinetic | Potency, µM (titrated, usually from 114 µM), usual class: inhibitors | 0.46% of 360,000 active | AID 651768; further: nearly all actives have a fitted effect of over 55% in size
#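 Primary qHTS, 1536-well format. 20 nM WRN + compound, 15 min RT; start with 100 nM forked fluorophore/quencher duplex, 2 mM ATP (final); kinetic read ex 525/em 598 nm.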
# ERG-DNA inh: ERG Ets/DNA interaction inhibition; P11308; Potency, µM (series often up to 76.9 µM), usual class: inhibitors; AID 624246; 0.028% of 370,000 active; fluorescence polarization, His-ERG Ets domain / labelled DNA; active means well fitted inhibition curve with a large enough effect in the polarisation, with a control signal flat; inconclusive means small, poorly fitted or top-dose-only effect, or effect the other way, or a change in a side signal; inactive means no such curve, though single readings can be large or run the other way; the % refers to the polarisation;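 further: polarization taken with two DNA probes labelled with fluorescein and Texas red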
# Target sequence (P11308 whole entry, looked up, the tested form may be a part): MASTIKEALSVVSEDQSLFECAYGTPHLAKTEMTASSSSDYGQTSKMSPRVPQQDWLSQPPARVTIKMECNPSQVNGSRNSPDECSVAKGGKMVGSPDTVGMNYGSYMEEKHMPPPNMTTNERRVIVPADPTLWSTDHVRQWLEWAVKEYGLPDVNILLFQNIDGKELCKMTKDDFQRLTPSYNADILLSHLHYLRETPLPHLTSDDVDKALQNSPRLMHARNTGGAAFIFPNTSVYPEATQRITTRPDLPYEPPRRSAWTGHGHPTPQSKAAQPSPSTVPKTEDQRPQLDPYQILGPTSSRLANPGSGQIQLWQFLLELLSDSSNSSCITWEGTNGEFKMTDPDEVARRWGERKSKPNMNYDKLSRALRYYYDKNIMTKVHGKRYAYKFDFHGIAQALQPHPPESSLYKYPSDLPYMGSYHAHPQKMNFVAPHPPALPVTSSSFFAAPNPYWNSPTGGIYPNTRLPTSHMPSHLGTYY
#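 His-tagged ERG Ets domain (1 uM in the protein solution; 300mM KCl, 50mM Tris-HCl, 1mM EDTA, 1mM DTT, pH 7.5) received compound, then a probe mix of 5 nM fluorescein-DNA and 100nM Texas-615-DNA. Fluorescence polarization was read for both dyes.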
# KAT2A inh: inhibitors of human GCN5L2 histone acetyltransferase | GCN5L2 HAT assay, ThioGlo1 CoA-SH fluorescence | Potency, µM (titrated, usually from 58.9 µM), most hits filed as inhibitors | Q92830 | 0.21% of 390,000 active
#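 Fluorescence readout, Ex340nm/Em540nm: ThioGlo1 (50uM final) reacts with free CoA thiol released as 20nM GCN5L2 acetylates H3(1-25) peptide (75uM) using acetyl-CoA (70uM). Compound and enzyme sat 15 min beforehand; 20 min room-temperature reaction.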
# A number is an active result; i = inactive; ? = inconclusive; nt = no result given; [ ] = another dose, or the depositor's remark. Compounds with a hit are over-represented: about 0.88% of the library has one in this group of screens. Unless noted, the call rests on the fitted dose curve; in most records, active means well fitted curve in the direction sought with a large enough effect; inconclusive means small, poorly fitted or top-dose-only effect, or another doubt; inactive means no such curve, though single readings can be large; an effect the other way counts as inactive or inconclusive.
SMILES,BLM helicase inh,APE1 inh,RECQ1 inh,WRN helicase inh,ERG-DNA inh,KAT2A inh
COc1ccc(NC(=O)C2(N(C(=O)Cn3nnnc3N)c3ccc(OC)cc3)CCCCC2)cc1,i,i,nt,i,i,i
Cc1cc(C(=O)CSc2nc3ccccc3c(=O)n2C)c(C)n1CC1CCCO1 (centres undefined),i,i,i,nt,nt,i
COc1ccc(-c2cc(NC=O)c3ncc(-c4cc(OC)c(OC)c(OC)c4)n3c2)cc1,nt,nt,nt,79µM,nt,nt
O=C(CSc1nnc(-c2cccc([S+](=O)([O-])N3CCCC3)c2)n1-c1ccccc1)Nc1cccc(F)c1,nt,i,nt,nt,nt,nt
C=CC1=C(C)C2=NC1=CC1=NC(=CC3=NC(=CC4=NC(=C2)C(C)=C4CCC(=O)O)C(CCC(=O)O)=C3C)C(C=C)=C1C.[Zn],35µM,4.5µM,13µM,nt,nt,i
CC(=O)Nc1cc(OC(C)=O)c2nonc2c1OC(C)=O,1.58µM,?,5.01µM,i,i,i
O=c1ccc2ccc(O)c(O)c2o1,nt,13µM,i,nt,nt,?
Cc1ccc(N=C2NC(=O)S/C2=C\c2ccco2)cc1,22µM,i,i,?,i,i
[N-]=C=C1C(=S)NC(=O)[C@H]([n+]2ccccc2)[C@H]1c1ccc(Cl)cc1,i,?,31.6µM,i,i,11.2µM
CN1CCc2nc3sc(C(=O)Nc4c(F)cccc4F)c(N)c3cc2C1,i,nt,nt,nt,i,i
COc1ccc(Cl)cc1NC(=O)CN(C)CC(=O)NCc1ccc(F)cc1,nt,i,nt,i,i,i
N#Cc1c(-c2ccccc2)no[n+]1[O-],nt,i,i,nt,nt,nt
CC(C)CO/N=C1/C[C@@H](O)[C@@H](O)[C@@H]2[C@@H]3C(=O)N(C4CCCCC4)C(=O)[C@H]3CC[C@H]12,i[12.4 µM],i[12.4 µM],i[11.5 µM],nt,nt,nt
CCC1(C)Cc2c(sc3[nH]c(=S)[nH]c(=S)c23)CO1 (centres undefined),i,i,nt,i,i,i
O=C(Cn1cc[n+](CC(=O)c2ccccc2)c1)c1ccccc1,i,i,22.4µM,i,i,i
CN1CCN(c2ccccc2NC(=O)c2ccc(Br)o2)CC1,i,i,i,i,i,i
O=C(C[n+]1ccc(C(=O)N/N=C/c2ccc(OCc3ccccc3)cc2)cc1)c1ccccc1,35µM,?,i,i,nt,i
Cc1cccc(-n2c(O)c(C=Nc3cc(O)ccc3C)c3ccccc3c2=O)n1,i,i,i,i,i,i
Cc1ccccc1C(=O)Nc1ccc2c(C#N)c3nc4ccccc4nc3n2c1,?,?,31.6µM,56.2µM,i,i
CCOC(=O)NC(=O)C(/C=N/c1sccc1C(=O)OC)=C(\C)O,i,i,14.1µM,i,i,i
COc1ccccc1-n1c(=O)c(C#N)c(-c2ccc([N+](=O)[O-])cc2)c2cc(C(=O)c3cc(F)ccc3O)cnc21,i,i,i,i,11µM,i
O=C(Nc1ccccc1)c1ccc2nc(-c3ccco3)c(-c3ccco3)nc2c1,31.6µM,i,i,39.8µM,i,?
Cc1ccc2cc(/C=N/NC(=O)c3ccccc3O)c(Cl)nc2c1,i,i,i,50µM,i,i
COC(=O)[C@]12CCCCC=C1N(Cc1ccc(Cl)cc1Cl)C(=O)[C@H](CC(=O)N1CCOCC1)C2,nt,nt,nt,i,nt,nt
COC(=O)c1ccc2cc(OC)c(OC)cc2c1,nt,nt,nt,i,nt,nt
SMILES,BLM helicase inh,APE1 inh,RECQ1 inh,WRN helicase inh,ERG-DNA inh,KAT2A inh
COc1ccc(OC)c(-c2nc3cc4ccccc4cc3nc2-c2ccccc2)c1,i,i,3.16µM,i,i,i
CCC(C)[C@H](NC(=O)C1CCC(CNC(=O)[C@@H]2CCCN2C(=O)OC(C)(C)C)CC1)C(=O)O (some centres undefined),i,150µM,nt,i,i,i
CC1CCN(S(=O)(=O)c2ccc3c(c2)NC(=O)CS3)CC1,i,i,nt,i,i,i
COc1ccc(C2=Nn3c(nnc3-c3ccco3)SC2)cc1,i,i,i,i,i,i
O=S(=O)(Nc1cc2nc3ccccc3nc2n1Cc1ccccc1)c1ccc(Cl)cc1,5µM,i,i,?,i,?
Cc1ccc(C)c(-n2c3nc(=O)[nH]c(=O)c-3cc3cc([N+](=O)[O-])ccc32)c1,20µM,i,i,79µM,i,i
COC(=O)c1cc2sccc2n1Cc1nc(-c2ccc(OC)cc2)oc1C,i,i,i,i,nt,?
CC(C)NC(=O)/C(=C\c1cccc([N+](=O)[O-])c1)NC(=O)c1ccccc1,i,i,i,i,i,?
O=S1(=O)C2CC3C=CC2(O3)C(O)C(Cc2ccccc2)N1Cc1cccc(F)c1 (centres undefined),i,i,i,nt,nt,nt
Cc1cccc(NC(=O)c2ccc(S(=O)(=O)N3CCCCC3)cc2)n1,i,i,i,i,i,i
Nc1nc(Nc2ccccc2)nc(NC2CCCCC2)c1[N+](=O)[O-],?,i,nt,79.4µM,i,i
CCn1cc(C(=O)O)c(=O)c2cnc(N3CCN(C(=S)NC(=O)c4ccc(OC)cc4)CC3)nc21,i,i,nt,i,i,i
Cc1cc2c(s1)c1c(n2C)C(=O)N(Cc2ccccc2F)C1,nt,i,nt,nt,nt,i
O=C(NC12CC3CC(CC(C3)C1)C2)C1CCCN1C(=O)Nc1ccccc1 (centres undefined),i,i,nt,i,i,i
COc1ccc(NC(=O)/C(Cl)=C(/Cl)S(=O)Cc2ccccc2Cl)cn1 (centres undefined),i,i,i,11µM,i,i

# Bioassay records: PubChem BioAssay, National Center for Advancing Translational Sciences (NCATS)
